We go through five compounds from PubChem BioAssay (NCATS).

A short description of assay [1]: AP1 Signaling Pathway (AID 357).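 Note: ME-180 reporter cells stimulated with EGF at its EC50 level; % is set by controls: 0 for no effect and ±100 for the full control effect.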 The essentials: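 Modulation of EGF-driven AP-1 transcription was assessed with a beta-lactamase reporter in ME-180 cells. Compound and EC50 EGF were co-incubated 5 hours at 37 °C before 2.5-hour CCF4 loading at room temperature and dual-emission reading.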
A short description of assay [2]: NFAT Signaling Pathway (AID 444).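 Note: carbachol stimulus at about its EC50 of 1 µM final; % is set by controls: 0 for no effect and ±100 for the full control effect.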 The note with it: Jurkat NFAT-bla M1, carbachol, beta-lactamase ratio, 5 h. Put shortly:
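Jurkat cells carrying an NFAT-driven β-lactamase reporter and co-transfected muscarinic M1 receptor were treated with compound plus carbachol (1 uM final, an EC50 level) for 5 h at 37 °C. CCF4 loading followed for 1 h at RT; 460/530 nm ratio gave %activity.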

A short description of assay [3]: Stat Signaling Pathway (AID 446).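 Note: ME-180 cervical cancer cells given 40 pM IL-6 alongside compound; SIE-controlled beta-lactamase reporter measured as 460/530 nm FRET emission ratio; % is set by controls: 0 for no effect and ±100 for the full control effect.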 Put shortly:
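IL-6/STAT signaling read in ME-180 cells via an SIE beta-lactamase reporter. Stimulus was 40 pM IL-6 (its AC50) for 5 hrs, so both activation and inhibition register.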

For assay [4], the target named is Glucocorticoid receptor (Homo sapiens) (UniProt P04150). The assay is described as follows: GR-GFP Redistribution (AID 450;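 active = compounds whose dose series gives a full or clear partial fitted curve of increased nuclear translocation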; note: potency is the fitted concentration of half-maximal effect). The note with it: U2OS GR-GFP nuclear translocation, laser cytometry, 2 h.
Glucocorticoid receptor (Homo sapiens), sequence (P04150 whole entry, looked up, the tested form may be a part): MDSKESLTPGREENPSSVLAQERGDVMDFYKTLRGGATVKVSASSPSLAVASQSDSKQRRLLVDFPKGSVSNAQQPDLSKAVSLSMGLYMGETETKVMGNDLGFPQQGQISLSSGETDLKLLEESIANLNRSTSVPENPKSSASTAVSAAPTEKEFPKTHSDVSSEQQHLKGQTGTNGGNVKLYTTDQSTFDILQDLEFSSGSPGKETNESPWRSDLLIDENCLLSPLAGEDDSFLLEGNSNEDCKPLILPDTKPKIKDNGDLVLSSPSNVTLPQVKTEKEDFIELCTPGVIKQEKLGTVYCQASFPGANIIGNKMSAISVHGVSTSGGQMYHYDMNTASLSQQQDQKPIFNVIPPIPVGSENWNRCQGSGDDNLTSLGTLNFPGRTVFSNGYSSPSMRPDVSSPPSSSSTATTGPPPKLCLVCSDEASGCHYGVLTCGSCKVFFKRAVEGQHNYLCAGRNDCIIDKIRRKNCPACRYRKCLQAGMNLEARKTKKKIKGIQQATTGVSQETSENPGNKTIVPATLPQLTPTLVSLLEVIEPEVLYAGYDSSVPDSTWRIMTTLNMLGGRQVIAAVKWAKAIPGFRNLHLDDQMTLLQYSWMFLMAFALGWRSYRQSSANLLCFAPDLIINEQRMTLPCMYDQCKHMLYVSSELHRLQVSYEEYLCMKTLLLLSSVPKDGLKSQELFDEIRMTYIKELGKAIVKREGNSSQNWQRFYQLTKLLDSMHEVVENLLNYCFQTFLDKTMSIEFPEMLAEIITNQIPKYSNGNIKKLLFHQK
Assay [5] has the same target. Nature of the assay: GR-EFC Redistribution (AID 451; calls by dose curve; note: potency is the fitted concentration of half-maximal effect). The note with it: CHO-K1 GR-EFC translocation, beta-gal luminescence, 2 h. The essentials: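 CHO-K1 cells stably expressing nuclear-localized β-gal enzyme acceptor and GR fused C-terminally to the enzyme donor fragment; ligand-driven nuclear translocation restores β-gal by complementation. Compounds titrated up to 46 uM final, 2 h at 37 °C; luminescence read.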

Assay [6] concerns the target Mitogen-activated protein kinase 10 (Mus musculus) (UniProt Q61831). Nature of the assay: JNK3 AlphaScreen Assay (AID 530).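 Note: kinase came from lysate of stimulated human HepG2 cells; signal reports phosphorylation of biotinylated GST-cJun 1-79 at Ser73 with 10 µM ATP; % is set by controls: 0 for no effect and ±100 for the full control effect.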 Put shortly: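 JNK3 came from HepG2 lysates pre-activated with IL-1beta and TNF-alpha and phosphorylated biotinylated GST-cJun (1-79) at 10 uM ATP, pH 7.6, room temperature. Compounds were titrated. AlphaScreen signal used anti-phospho-cJun (Ser73) antibody.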
A general note: In Alpha technology, singlet oxygen from a donor bead excites a nearby acceptor bead.

Assay [7] deals with Lysosomal acid glucosylceramidase (Homo sapiens) (UniProt P04062). The assay is described as follows: Glucocerebrosidase-p2 (AID 348; in the data active = potency below about 10 µM; note: potency is the fitted concentration of half-maximal effect). The note with it: purified GBA, blue fluorogenic substrate, 40 min. The essentials: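 Compounds titrated from 0.6 nM upwards against 0.2 nM enzyme in pH 5.9 citric acid/KH2PO4, taurocholate, tween-20; blue fluorogenic substrate 80 uM, 40 min room temperature, stopped and read Ex 365/Em 440 for AC50.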
Lysosomal acid glucosylceramidase (Homo sapiens), sequence (P04062 whole entry, looked up): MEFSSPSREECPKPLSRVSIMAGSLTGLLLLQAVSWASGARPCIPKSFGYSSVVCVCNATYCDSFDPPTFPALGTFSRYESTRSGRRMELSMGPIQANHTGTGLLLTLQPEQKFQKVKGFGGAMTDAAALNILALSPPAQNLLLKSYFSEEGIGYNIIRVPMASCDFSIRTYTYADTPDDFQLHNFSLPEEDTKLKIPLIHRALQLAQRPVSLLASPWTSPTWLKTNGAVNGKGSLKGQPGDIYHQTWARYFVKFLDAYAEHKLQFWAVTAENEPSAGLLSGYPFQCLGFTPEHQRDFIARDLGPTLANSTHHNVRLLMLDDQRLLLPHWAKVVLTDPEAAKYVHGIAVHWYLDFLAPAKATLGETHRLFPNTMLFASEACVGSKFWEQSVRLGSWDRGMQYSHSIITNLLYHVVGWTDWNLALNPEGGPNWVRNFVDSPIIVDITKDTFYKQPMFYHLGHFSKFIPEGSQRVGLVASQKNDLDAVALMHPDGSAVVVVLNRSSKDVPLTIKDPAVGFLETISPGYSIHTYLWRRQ

The target in assay [8] is Cytochrome P450 1A2 (Homo sapiens) (UniProt P05177). Nature of the assay: p450-cyp1a2 (AID 410; calls by dose curve;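 note: -100% = full effect of reference inhibitor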). The essentials:
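Human CYP1A2 (20nM) demethylated Luciferin-ME at its Km (100uM) in 100mM KPO4. After 10 min compound preincubation, NADPH regeneration ran the reaction 60 min at room temperature. Luciferin was read by luminescence, normalized to 57 uM furafylline.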

Assay [9] in a line: Cell Viability - BJ (AID 421; calls by dose curve;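 note: potency is the fitted concentration of half-maximal effect; cells exposed to compound for 40 hours at 37 °C before readout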). The note with it: BJ fibroblast viability, qHTS. The essentials:
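Quantitative HTS: ATP depletion in BJ cells after 40 hr compound exposure in complete culture medium, detected with CellTiter-Glo; AC50 from standard Hill fits.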
A general note: In qHTS, concentration-response curves come from the screen itself.

Assay [10] can be described thus: Cell Viability - Jurkat (AID 426;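 active = dose-dependent loss of cell ATP signal giving a full or clear fitted curve, ranked by lower potency value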; note: potency is the fitted concentration of half-maximal effect). The note with it: qHTS. The essentials:
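Jurkat (clone E6-1, human T-cell leukemia) cells, 5000/well in complete medium, were exposed to compound for 40 hr at 37 °C. Viability was read as intracellular ATP by CellTiter-Glo luminescence; AC50 came from Hill fits of concentration-response data.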

Assay [11] can be described thus: Cell Viability - Hek293 (AID 427;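 active = compounds whose dose-response curve shows a full or clear partial loss of cell viability, called from curve shape rather than a numeric limit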;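 note: potency is the fitted concentration of half-maximal effect; cells exposed to compound for 40 hours at 37 °C before reading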). The note with it: qHTS. Put shortly: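 AC50 values derive from Hill-modelled concentration-response of ATP-based luminescence, normalized between DMSO-only and 100 uM tamoxifen controls. Cells were exposed in complete culture medium for 40 hr at 37 °C before detection.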
Assay [12] can be described thus: Cell Viability - HepG2 (AID 433; calls by dose curve;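 note: potency is the fitted concentration of half-maximal effect; potency for ATP loss meaning cytotoxicity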). Conditions: qHTS. Put shortly:
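ATP luminescence (CellTiter-Glo) after 40 h compound exposure, 37 °C, HepG2, 1500 cells/well, complete medium. Normalized: DMSO = basal, 100 uM tamoxifen = 100% inhibition. AC50 via standard Hill equation.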

Assay [13] can be described thus: Cell Viability - MRC5 (AID 434; calls by dose curve;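 note: potency is the fitted concentration of half-maximal effect; potency reflects cytotoxicity seen as loss of intracellular ATP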). Conditions: MRC5 lung fibroblast viability, qHTS. The essentials: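 MRC5 normal human lung fibroblasts (1500/well) were treated with compounds for 40 hr at 37 °C in complete medium, and viable cells were measured as intracellular ATP by CellTiter-Glo luminescence. AC50 came from Hill fits, normalized to DMSO and 100 uM tamoxifen.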

The nature of assay [14]: Cell Viability - SK-N-SH (AID 435; calls by dose curve; note: potency is the fitted concentration of half-maximal effect). Conditions: SK-N-SH neuroblastoma cell viability qHTS. Put shortly:
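CellTiter-Glo ATP luminescence, 20 min RT read; cells pre-plated 5 hr, compound 40 hr at 37 °C, 1500 cells/well, complete medium. Normalized DMSO = 0, 100 uM tamoxifen = 100% inhibition; Hill-fit AC50.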

Assay [15] can be described thus: Cell Viability - N2a (AID 540; active = well fitted curve in the direction sought with a large enough effect; an effect the other way counts as inactive or inconclusive;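 note: plate controls were DMSO alone for no effect and tamoxifen control for full effect; nearly all actives have a fitted effect of over 45% in size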). Conditions: N2a mouse neuroblastoma cell viability; activity change, negative = cytotoxicity: at 92.2 µM (top of the series). Put shortly: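 Mouse neuroblastoma N2a cells (1500/well) were preincubated 5 hr at 37 °C, then exposed to compounds for 40 hr at 37 °C in complete medium. Viability was read as intracellular ATP by CellTiter-Glo luminescence; AC50 from Hill fits.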

Assay [16] in a line: Cell Viability - NIH 3T3 (AID 541; active = well fitted curve in the direction sought with a large enough effect; an effect the other way counts as inactive or inconclusive; note: nearly all actives have a fitted effect of over 25% in size; note: potency is the fitted concentration of half-maximal effect;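 for activity change, negative = cytotoxicity: plate controls were DMSO alone for no effect and tamoxifen positive control for full effect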). The note with it: NIH 3T3 cell viability, qHTS; activity change, negative = cytotoxicity: at 92.2 µM (top of the series). The essentials: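 NIH 3T3 mouse embryo fibroblasts (1000 cells/well) were plated in complete medium and treated with compound for 40 hr at 37 °C. Viability was read as intracellular ATP by CellTiter-Glo luminescence; AC50 values came from Hill-equation fits of concentration-response data.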

Assay [17] is described as follows: Cell Viability - HUV-EC-C (AID 542; active = well fitted curve in the direction sought with a large enough effect; an effect the other way counts as inactive or inconclusive; note: % is set by controls: 0 for no effect and ±100 for the full control effect; nearly all actives have a fitted effect of over 35% in size). Put shortly: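 HUV-EC-C normal human vascular endothelial cells, 1000 cells/well, pre-incubated 5 hr at 37 °C, then exposed to compounds for 40 hr at 37 °C in complete medium. Viability measured as intracellular ATP by CellTiter-Glo luminescence; AC50 from Hill fits.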
A short description of assay [18]: Cell Viability - SH-SY5Y (AID 544; active = well fitted curve in the direction sought with a large enough effect; an effect the other way counts as inactive or inconclusive; note: nearly all actives have a fitted effect of over 55% in size; note: potency is the fitted concentration of half-maximal effect;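 for viability change, negative = cytotoxic: 0% = DMSO alone and -100% = 100 µM tamoxifen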). The note with it: SH-SY5Y neuroblastoma cell viability; viability change, negative = cytotoxic: at 92.2 µM (top of the series). The essentials: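 Human neuroblastoma SH-SY5Y cells (1500/well) in complete medium were exposed to compounds for 40 hr at 37 °C; intracellular ATP was then quantified by CellTiter-Glo luminescence after 20 min at room temperature. AC50 came from Hill-equation concentration-response fits.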

A short description of assay [19]: Cell Viability - Mesenchymal (AID 546; active = well fitted curve in the direction sought with a large enough effect; an effect the other way counts as inactive or inconclusive;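 note: cells exposed to compound for 40 hours before reading; 0% = DMSO only and -100% = 100 µM tamoxifen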). The essentials:
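Normal human renal glomerulus-derived kidney mesenchymal cells, 1000 per well in complete medium, were treated with compounds for 40 hr at 37 °C. Viability was read as intracellular ATP by CellTiter-Glo luminescence; AC50 values came from Hill-equation fits of qHTS concentration-response data.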

Assay [20] in a line: Cell Viability - Renal Proximal Tubule (AID 545; active = well fitted curve in the direction sought with a large enough effect; an effect the other way counts as inactive or inconclusive;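 note: 0% = DMSO only and -100% = 100 µM tamoxifen; nearly all actives have a fitted effect of over 40% in size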). Put shortly: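 Rat kidney proximal tubule cells, freshly isolated; 1000 cells/well, 5 hr settle, compound 40 hr 37 °C. CellTiter-Glo 20 min RT, luminescence read. AC50 by standard Hill fit.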

Where “and” joins values, the source holds several entries; their conditions need not be identical. Equal values may be shown once. Unmarked numbers belong to inactive results. Results filed as inconclusive are left out. Calls of active or inactive are those of the source. Unless noted, calls come from the whole dose curve; as a rule, active = well fitted curve in either direction with a large enough effect (not every such curve was filed as active); inconclusive = small, poorly fitted or top-dose-only effect, or another doubt; inactive = flat fitted curve, though single readings scatter.

Cytochrome P450 1A2 (Homo sapiens), sequence (P05177 whole entry, looked up): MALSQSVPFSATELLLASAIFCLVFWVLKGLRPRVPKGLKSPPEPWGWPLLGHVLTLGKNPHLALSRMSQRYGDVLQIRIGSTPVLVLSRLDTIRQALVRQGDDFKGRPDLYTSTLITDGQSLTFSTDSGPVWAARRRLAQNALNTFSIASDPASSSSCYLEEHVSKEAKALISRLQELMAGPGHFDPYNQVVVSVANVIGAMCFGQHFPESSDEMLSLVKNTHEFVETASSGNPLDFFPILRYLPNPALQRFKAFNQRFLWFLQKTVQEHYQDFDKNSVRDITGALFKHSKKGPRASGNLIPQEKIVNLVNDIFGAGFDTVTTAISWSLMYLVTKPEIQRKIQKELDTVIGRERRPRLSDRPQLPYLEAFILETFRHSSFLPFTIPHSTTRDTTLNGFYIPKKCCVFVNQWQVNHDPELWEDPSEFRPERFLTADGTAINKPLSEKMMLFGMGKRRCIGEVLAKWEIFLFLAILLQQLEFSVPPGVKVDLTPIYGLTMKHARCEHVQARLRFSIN

Take `NC12CC3CC(CC(C3)C1)C2`: the compound was classed as inactive in [1], in [3] and in assay [6]. The activity change, negative = inhibition is 5.54% in assay [2] (at 17.2 µM (top of the series)) and -1.81% in assay [2] (at 38 µM (top of the series)). Further, the Potency in assay [4] is > 46 µM and > 20.6 µM; in assay [5], > 46 µM and > 20.6 µM.
On to `CC[C@@]1(O)C(=O)OCc2c1cc1n(c2=O)Cc2cc3c(CN(C)C)c(O)ccc3nc2-1`, for which the figures for the Potency in assay [7], in [4] and in assay [5] were > 11.4 µM, > 46 µM and > 9.22 µM, respectively. Moreover, the activity change, negative = inhibition was -17.9% [at 2.29 µM] in [8] and 4.05% [at 11.4 µM] in assay [6].
Regarding `O=c1[nH]cc(F)c(=O)[nH]1`, the compound was classed as inactive in assay [1], in assay [3], in assay [6], in assay [17] and in assay [19]. For the same compound, in [8], the Potency entry is “inactive”. The Potency in assay [9] was > 92 µM; in assay [10], > 92 µM; in assay [11], > 92 µM; in assay [12] it was > 92 µM; in assay [13], > 92 µM; in assay [14] it was 9.55 µM. Also, the Potency in assay [4] is > 46 µM; in assay [5], > 46 µM; in assay [16], 0.316 µM (active); in assay [18] it was 15.8 µM (active). In addition, in assay [2] (at 38 µM (top of the series)), the activity change, negative = inhibition was 18.8%. Besides, the activity change, negative = cytotoxicity in assay [15] is -18.1%.
For the compound `Cn1c(=O)c2c(ncn2C)n(C)c1=O`, the result in assay [1], in assay [3], in [6], in assay [17] and in [19] was inactive. Also, the Potency result in assay [8], in [16], in assay [18] and in [20] was “inactive” throughout. For the same compound, the Potency in assay [9], in assay [10], in assay [11], in assay [12], in assay [13] and in [14] was > 92 µM in each case. The Potency in [4] and in [5] was > 46 µM each time. Moreover, the activity change, negative = inhibition in assay [2] (at 38 µM (top of the series)) is 3.94%. Also, the activity change, negative = cytotoxicity in [15] is 4.95%.
As to `NCCCCCC(=O)O`, the compound was called inactive in assay [1], in assay [3] and in [6]. The Potency entry in assay [8] was “inactive”. The activity change, negative = inhibition in [2] (at 17.2 µM (top of the series)) is -9.25%; in assay [2] (at 38 µM (top of the series)) it was 21.3%. The Potency in assay [4] is > 46 µM and > 20.6 µM; in assay [5], > 46 µM and > 20.6 µM.
